From PubChem BioAssay
Pf growth 48h: P. falciparum growth inhibition at 48 hours (one generation) | P. falciparum luciferase growth in erythrocytes, 48 h | 310,000 compounds, 5.9% hits | Potency, µM (titrated, usually from 28.7 µM), for the others: at the top dose activity change, negative = inhibition, most hits filed as inhibitors; further: on the % scale 0 is the no-effect control and ±100 the full control effect
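In quantitative HTS format, infected erythrocytes bearing luciferase-reporter parasites were treated for a single generation at 37 C. Luminescence after adding detection reagent served as the growth measure.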
AmpC detergent: blocks E. coli AmpC beta-lactamase in detergent assay. Potency, µM (series often up to 114 µM), without a hit: top-dose activity change, negative = inhibition, usual class: inhibitors. 370,000 compounds, 0.041% hits. AmpC hydrolysis of nitrocefin, absorbance 480 nm, 0.01% Triton;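 further: 0% = no-compound wells and -100% = no-enzyme wells; nearly all actives have a fitted effect of over 25% in size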
Target sequence (P00811 whole entry, looked up): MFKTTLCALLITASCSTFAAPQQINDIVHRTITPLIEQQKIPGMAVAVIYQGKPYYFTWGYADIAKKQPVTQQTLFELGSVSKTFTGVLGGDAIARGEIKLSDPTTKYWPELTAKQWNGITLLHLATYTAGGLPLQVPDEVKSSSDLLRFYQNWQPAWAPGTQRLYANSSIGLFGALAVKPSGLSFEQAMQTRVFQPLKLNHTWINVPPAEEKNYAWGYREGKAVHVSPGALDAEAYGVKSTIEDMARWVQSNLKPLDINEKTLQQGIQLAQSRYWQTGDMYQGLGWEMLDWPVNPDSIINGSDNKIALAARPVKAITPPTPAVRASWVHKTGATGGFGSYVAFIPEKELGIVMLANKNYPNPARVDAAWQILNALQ
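20 mM phosphate pH 7.0 + 0.01% (detergent screen) or 0.0001% Triton X-100; 5.3 nM AmpC reagent; cpd preinc 15 min RT; nitrocefin (800 uM stock) to start; A480 q20 s × 4 min; Activity was normalised to no-enzyme and no-compound control wells.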
AmpC inh no detg: inhibitors of E. coli AmpC beta-lactamase without detergent. P00811. AmpC nitrocefin hydrolysis, absorbance 480 nm, 0.0001% Triton. Potency, µM (top dose mostly 57.1 µM), for the others: at the top dose activity change, negative = inhibition, actives largely listed as inhibitors. 330,000 compounds, 0.52% hits;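 further: plate controls were no compound for no effect and no enzyme for full effect; nearly all actives have a fitted effect of over 20% in size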
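20 mM phosphate pH 7.0 + 0.01% (detergent screen) or 0.0001% Triton X-100; 5.3 nM AmpC reagent; cpd preinc 15 min RT; nitrocefin (800 uM stock) to start; A480 q20 s × 4 min; Activity was normalised to no-enzyme and no-compound control wells.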
Sm TGR block: S. mansoni TGR enzyme inhibition. 360,000 compounds, 3% hits. Q962Y6. AID 485364. purified TGR, DTNB reduction, TNB absorbance 405 nm. Potency, µM (top dose mostly 114 µM), inactives show at the highest dose activity change, negative = inhibition, most hits filed as inhibitors; further: on the % scale 0 is the no-effect control and ±100 the full control effect; nearly all actives have a fitted effect of over 60% in size
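First, TGR (20 nM dispensed) and NADPH were mixed with compound. Second, a 15 min room-temperature incubation followed. Third, further NADPH and then DTNB were added to start the reaction. Finally, TNB absorbance was monitored kinetically.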
SARS PLpro yeast: blocks SARS-CoV papain-like protease in a yeast assay. S. cerevisiae expressing SARS-CoV PLpro, growth rescue. Potency, µM (titrated, usually from 32.9 µM), inactives show at the highest dose activity, positive = growth rescue, usual class: activators. 330,000 compounds, 0.19% hits. AID 485353; calls by dose curve; further: 0% is about no effect; nearly all actives have a fitted effect of over 55% in size
Pf growth 96h: inhibits malaria parasite growth, 96 h | P. falciparum luciferase reporter growth, 96 h | Potency, µM (series often up to 28.7 µM), without a hit: at the highest dose activity change, negative = inhibition, most hits filed as inhibitors | 320,000 compounds, 6.9% hits | AID 504834; further: on the % scale 0 is the no-effect control and ±100 the full control effect
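Plates of compound plus infected erythrocytes (2% hematocrit, 0.05% parasitemia final) incubate 96 hours, 37 C, 5% CO2. Detection reagent added; reduced luminescence from the parasites' luciferase reporter flags inhibition.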
Starred values were filed as active, the others as inactive; u = inconclusive; x = not tested or not shown; [ ] = dose if it differs, or a comment. Hits are enriched below; roughly 12% of the tested compounds scored in any of these assays. Unless noted, the call rests on the fitted dose curve; in most records, active means well fitted curve in the direction sought with a large enough effect; inconclusive means small, poorly fitted or top-dose-only effect, or another doubt; inactive means no such curve, though single readings can be large; an effect the other way counts as inactive or inconclusive. Potency means the concentration at half of the fitted maximal effect.

SMILES	Pf growth 48h	AmpC detergent	AmpC inh no detg	Sm TGR block	SARS PLpro yeast	Pf growth 96h
COc1ccc2[nH]cc(C(=O)CN(C)CCc3ccc(OC)c(OC)c3)c2c1	-29%	-16%	-44%	13µM*	7%	-17%
O=C(NC(Cc1ccccc1)c1nc2ccccc2[nH]1)c1cccc([N+](=O)[O-])c1 (centres undefined)	u	-2%	-37%	1%	-2%	12µM*
COc1cc(N2CCCC2)c(OC)cc1/C=C(/C#N)c1cccc(F)c1	10µM*	-13%	-38%	32%	-10%	x
CC[C@H](C)[C@@H](NC(=O)O[C@@H]1C(=O)c2cc(OC)ccc2O[C@H]1c1ccc(OC)c(Br)c1)C(=O)OC	14%	-15%	0%	-4%	-8%	-5%
Cc1cccc(N2CCN(c3nnnn3-c3ccccc3)CC2C)c1 (centres undefined)	x	-1%	22%	-12%	u	5.9µM*
Cc1ccc(N2C(=O)NC(=O)/C(=C\c3ccc(N4CCOCC4)cc3)C2=O)cc1	-14%	-3%	-35%	u	19%	-8%
O=C(Cn1ccn(-c2ccc(F)c(F)c2)c(=O)c1=O)c1ccc(F)cc1	x	-6%	x	-3%	x	x
O=C(O)c1cccc(COc2ccc(CO)cc2Cl)c1	0.21µM*	-1%	u	0%	3%	u
Cc1cccc([C@@H]2[C@@H]3C(=O)N(Cc4ccccc4)C(=O)[C@@H]3[C@]3(Cc4ccccc4)C(=O)N(c4cccc(Cl)c4)C(=O)N23)c1	4.7µM*	u	-19%	7%	-1%	12µM*
CC(Oc1ccc(Br)cc1)c1nc2c3ccccc3nc(=S)n2[nH]1 (centres undefined)	1.5µM*	0%	-36%	-1%	-3%	u
Cc1ccc(N(CC(=O)N2CC(=O)Nc3ccccc32)S(=O)(=O)c2ccc3c(c2)OCCO3)cc1	12µM*	u	-36%	-16%	-19%	u
CCOC(=O)C1=C(CN2CCN(C(=O)c3ccco3)CC2)NC(=O)NC1c1ccc(OC(C)C)cc1 (centres undefined)	12µM*	-1%	124%	-5%	26%	u
O=C(COC(=O)c1ccc(F)cc1F)Nc1cccc(S(=O)(=O)N2CCOCC2)c1	74%	-7%	-5%	2%	2%	37%
CCCc1nc(SCC(=O)N2CCC(Cc3ccccc3)CC2)c2c(=O)n(C)c(=O)n(C)c2n1	u	u	3.5µM*	1%	-1%	13%
COc1ccccc1NC(=O)c1ccc(Cl)c(S(=O)(=O)NCc2ccco2)c1	u	1%	-20%	-28%	-4%	u
Cc1ccc(-c2nn3c(C)nnc3c3ccccc23)cc1S(=O)(=O)NCCO	-18%	-5%	2%	5%	-1%	27%
COc1cccc(NC(=O)c2ccc(-c3ccccc3[N+](=O)[O-])o2)c1	-4%	3%	u	0%	-1%	26%
Cc1oc(-c2ccc(C(=O)NCc3ccccc3)cc2)nc1CN1CCc2ccccc21	x	8%	x	0%	x	x
C=CCN(CC=C)c1nc2ccccc2nc1C(C#N)C(=O)OCCOC (centres undefined)	10µM*	-14%	100%	u	-2%	6.6µM*
C/C(=N\Nc1nc(N2CCCCC2)nc(N2CCOCC2)n1)c1ccccc1O	12µM*	9%	35%	0%	-1%	-2%
COn1c(C)c(C)c2c3nonc3ccc21	-25%	-1%	-13%	20µM*	-1%	0%
O=C(C1=C[C@H](c2ccc(Br)cc2)C[C@H](OCCCCO)O1)N1CCOCC1	-2%	10%	72%	35µM*	-2%	0%
COc1cc(/C=C/C(=O)OCC(=O)NC(=O)NC(C)C)cc(S(=O)(=O)N2CCc3ccccc32)c1OC	-18%	u	-16%	11%	-3%	-23%
COc1cccc(C(=O)N2CCC(C(=O)N3CCN(C)CC3)CC2)c1	32%	-3%	-1%	3%	11%	19%
Cc1ccc(S(=O)(=O)Oc2cccc(N3C(=O)C4CC=CCC4C3=O)c2)cc1 (centres undefined)	u	3%	-20%	-14%	1%	u
SMILES	Pf growth 48h	AmpC detergent	AmpC inh no detg	Sm TGR block	SARS PLpro yeast	Pf growth 96h
CCn1c(=N)n(CC(O)COc2cccc(C)c2)c2ccccc21 (centres undefined)	u	u	45%	-3%	u	u
NC(=O)c1ccsc1NC(=O)CSc1ccccc1F	98%	-4%	-45%	46%	17%	9.3µM*
COc1ccc(-c2cc(C(=O)Nc3ccc(Cl)cc3Cl)c3ccccc3n2)cc1OC	u	u	-3%	4%	-20%	1%
Cc1ccc(C(=O)NNC(=O)C2CCN(S(=O)(=O)c3ccc(C)cc3)CC2)cc1	2.6µM*	-1%	-10%	6%	-4%	34%
O=C(c1ccc(N2CCCCC2)c([N+](=O)[O-])c1)N1CCOCC1	12%	2%	-9%	9%	3%	u
c1ccc(-n2ncc3c(NCc4ccc5c(c4)OCO5)ncnc32)cc1	-1%	-2%	-25%	-7%	4%	u
Cc1c(C(=O)OCC2CCCCC2)[nH]c2c1C(=O)CC(c1ccccc1Cl)C2 (centres undefined)	x	14%	x	8%	x	x
O=C(Nc1ccc(Br)cc1)C1C2C=CC3(O2)C1C(=O)N(CCN1CCOCC1)C3C(=O)NC1CCCCC1 (centres undefined)	1%	-11%	15%	-5%	12%	10µM*
N#Cc1ccc(S(=O)(=O)N2CCC(Oc3cccc(C(F)(F)F)c3)CC2)cc1	x	13%	x	1%	x	x
CC(CCc1ccccc1)NC(=O)CN1CCSc2ccccc21 (centres undefined)	u	3%	125%	-6%	-5%	-1%
CC(C)(C)c1cc(/C=N/NC(=O)C[n+]2ccccc2)cc(C(C)(C)C)c1O	u	-5%	38%	-17%	-3%	4%
COc1ccc(OC)c(-c2csc(NC(=O)COC(=O)c3ccc(NC(=O)CC#N)cc3)n2)c1	u	u	25µM*	-3%	1%	u
Cc1ccc(-c2nn3c(C)nnc3c3ccccc23)cc1S(=O)(=O)NC(C)c1ccccc1 (centres undefined)	u	-5%	22%	-25%	-5%	7.4µM*
CCCCOc1ccc(C2C3CN(C(=O)OCC)CC=C3C(C#N)=C(N)C2(C#N)C#N)cc1OC (centres undefined)	12µM*	u	63%	0%	-17%	x
COc1ccc(C(C)=O)cc1COC(=O)Cc1cc(OC)c(OC)c(OC)c1	-2%	u	28%	11µM*	-6%	-1%
COCCNS(=O)(=O)c1cc(-c2nn(C)c(=O)c3ccccc23)ccc1C	-5%	u	9%	-14%	4%	x
Cc1cc(=O)c2cc(C(=O)Nc3ccc(F)cc3)ccc2[nH]1	x	29%	x	-5%	x	x
Cc1cccc(NS(=O)(=O)c2ccc(-c3cnc(C4CC4)o3)cc2)c1C	u	-1%	1%	3%	-11%	6.6µM*
